Reference: PubChem BioAssay (NCI)
Compounds without any hit were thinned out: in the full panel of roughly 83,000, 20% have a hit.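 Cell lines were cultured in 96-well plates, exposed to a single compound concentration, and assessed for percent growth 48 hours later.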 Values without a mark were called inactive. The source made the active and inactive calls. Rule for the calls: active = growth percent below 10; inactive = the rest.

Legend:
Assay in all cases: NCI-60 one-dose screen, 48 h (100 = growth as untreated, 0 = no growth, -100 = all killed)
Conditions in all cases: 10 µM unless noted
SK-MEL-2 melanoma = tested on: SK-MEL-2 melanoma
EKVX NSCLC = tested on: EKVX NSCLC
SN12C renal = tested on: SN12C renal
UO-31 renal = tested on: UO-31 renal
TK-10 renal = tested on: TK-10 renal
ACHN renal = tested on: ACHN renal
CAKI-1 renal = tested on: CAKI-1 renal
A498 renal = tested on: A498 renal
CCRF-CEM leukemia = tested on: CCRF-CEM leukemia
MOLT-4 leukemia = tested on: MOLT-4 leukemia
SR leukemia = tested on: SR leukemia
RPMI-8226 leukemia = tested on: RPMI-8226 leukemia
OVCAR-8 ovarian = tested on: OVCAR-8 ovarian
OVCAR-5 ovarian = tested on: OVCAR-5 ovarian
OVCAR-4 ovarian = tested on: OVCAR-4 ovarian
SK-OV-3 ovarian = tested on: SK-OV-3 ovarian
IGROV1 ovarian = tested on: IGROV1 ovarian
OVCAR-3 ovarian = tested on: OVCAR-3 ovarian
HS 578T breast = tested on: HS 578T breast
NCI/ADR-RES ovarian = tested on: NCI/ADR-RES ovarian

Compound | growth (SK-MEL-2 melanoma) | growth (EKVX NSCLC) | growth (SN12C renal) | growth (UO-31 renal) | growth (TK-10 renal) | growth (ACHN renal) | growth (CAKI-1 renal) | growth (A498 renal) | growth (CCRF-CEM leukemia) | growth (MOLT-4 leukemia) | growth (SR leukemia) | growth (RPMI-8226 leukemia) | growth (OVCAR-8 ovarian) | growth (OVCAR-5 ovarian) | growth (OVCAR-4 ovarian) | growth (SK-OV-3 ovarian) | growth (IGROV1 ovarian) | growth (OVCAR-3 ovarian) | growth (HS 578T breast) | growth (NCI/ADR-RES ovarian)
C#CCNC(=O)[C@]1(C)CCC[C@@]2(C)[C@H]1CC=C1C=C(C(C)C)CC[C@@H]12 | 95.9% | 94.6% | 96.7% | 88.8% | 99.7% | 106% | 87.9% | 102% | 110% | 87.9% | 105% | 103% | 113% | 113% | 101% | 104% | 99.3% | 106% | 106% | 104%
COc1ccc(C#Cc2ccc(=O)oc2-c2cc(OC)c(OC)c(OC)c2)cc1O | 61.6% | 79.8% | 58% | 37.9% | 81.8% | 62% | 22.8% | 56.6% | 18.5% | 15.1% | 13.7% | 18.2% | 69.6% | 43% | 69% | 47.2% | 37.5% | -4.92% (active) | 54.5% | 19.6%
CN1CCN(c2ccc(NC(=O)c3cncnc3Nc3ccc(OCc4cccc(F)c4)c(Cl)c3)cc2)CC1 | 120% | 98.6% | 63.9% | 25% | 103% | 89.3% | 81.5% | 70.8% | 16.2% | 6.75% (active) | 14.9% | 70.2% | 76.7% | 76.3% | 72.1% | 103% | 91.6% | 81.7% | 75% | 75.2%
CN(C)c1ccc(-c2ccc3c(c2)c(-c2ccccc2)nc(=O)n3C)cn1 | 26.8% | 69.6% | 42.6% | 42.3% | 56.4% | 49.9% | 34.7% | 25.8% | 13% | 29.9% | 16.7% | 2.69% (active) | 54% | 53.2% | 74.6% | 38.6% | 49.1% | 13.1% | 41.2% | 27.2%
Fc1ccc(Cn2cc(CSc3nc4ccccc4o3)nn2)cc1 | 99.1% | 108% | 96.5% | 83.6% | 95.7% | 102% | 91.3% | 98% | 100% | 92.7% | 103% | 105% | 102% | 100% | 98.9% | 91.3% | 98.8% | 98.5% | 105% | 109%
Clc1ccccc1-c1cnn2cc(-c3ccccc3)cnc12 | 101% | 83.3% | 79.5% | 84.6% | 89.1% | 74.1% | 81.4% | 72% | 89.2% | 83.7% | 59.9% | 87.1% | 78.9% | 79.6% | 76.1% | 83.9% | 78.6% | 90% | 74.4% | 83.7%
COc1ccc(/C=C/c2c(C(=O)/C=C/c3ccccc3)c(C)nc3ccccc23)cc1 | 14.2% | 41% | 23.6% | -7.16% (active) | 25.1% | 7.53% (active) | 20.9% | 46.6% | 7.45% (active) | 6.35% (active) | 10.7% | 0.598% (active) | 0.97% (active) | -29.3% (active) | 37.2% | 63.6% | 6.06% (active) | -22.4% (active) | 38.2% | 3.63% (active)
C=C1C(=O)O[C@H]2[C@H]1CC/C(COC(=O)/C=C/C(=O)OC/C1=C/CC[C@@]3(C)O[C@H]3[C@H]3OC(=O)C(=C)[C@@H]3CC1)=C\CC[C@@]1(C)O[C@@H]21 | 93.4% | 88.2% | 4.73% (active) | -41.7% (active) | 0.985% (active) | -13.5% (active) | 63.3% | 102% | -12.9% (active) | 7.58% (active) | 7.6% (active) | -15.2% (active) | 62.7% | 88.8% | 86.2% | 110% | 87.6% | -0.457% (active) | 90.2% | 96.5%
O=C1/C=C/[C@@H](O)[C@@H]2C[C@@H](O)C[C@H]2/C=C/CCC[C@@H](O)CCO1 | 122% | 82% | 106% | 108% | 115% | 104% | 83.7% | 66.7% | 116% | 106% | 101% | 126% | 66.6% | 113% | 85.4% | 90.3% | 108% | 106% | 41.9% | 89.2%
O=P(O)(O)OCC1OC(n2cnc3c(NCc4ccco4)ncnc32)C(O)C1O (stereo not given) | 89.2% | 48.6% | 12.1% | -6.51% (active) | 60.9% | 4.1% (active) | -42.3% (active) | 7.68% (active) | -31.5% (active) | 16% | 27.1% | -23.6% (active) | 9.63% (active) | 45.3% | 15.7% | 1.95% (active) | -36.4% (active) | -72% (active) | 32.5% | 19.5%
CCN1C(=O)N(CC)C2C1NN=c1s/c(=C\c3ccc(C(F)(F)F)cc3)c(=O)n12 (stereo not given) | 56.1% | 48.5% | 24.2% | 34.3% | 59.7% | 27.6% | 25.9% | 8.73% (active) | 5.13% (active) | 10.9% | 12.2% | 9.95% (active) | -2.79% (active) | 26.7% | 46% | 36.5% | 18.7% | 3.24% (active) | 18.4% | 2.84% (active)
COc1cccc(CCNc2ncnc3c2ncn3Cc2nnc3c4ccccc4c(Cl)nn23)c1 | 20.2% | 73.9% | 46.9% | 25.2% | 67.4% | 24.9% | 18.3% | 83.4% | 34% | 20.8% | 33.5% | 48.8% | 40.3% | 102% | 57.5% | 3.23% (active) | 40% | 64% | 40.8% | 40.7%
Cc1[nH]c(C2CC(c3ccc(C(F)(F)F)c(F)c3)=NN2c2ccccc2)c(C)c1C(=O)NCC(F)(F)F (stereo not given) | 104% | 69.3% | 90.7% | 58.8% | 151% | 95.8% | 59% | 48.2% | 79.4% | 58.3% | 81.6% | 70.7% | 87.8% | 94.8% | 92.5% | 85.6% | 67.3% | 98.2% | 87% | 89.7%
CCN1CCN(CCNc2nccc(-c3c(-c4ccc(F)c(OC)c4)nc4sccn34)n2)S1(=O)=O | 37.7% | 88.5% | 70.8% | 86.9% | 118% | 59.6% | 77.5% | 102% | 59.5% | 81.8% | 45.3% | 68.7% | 77.2% | 114% | 92% | 87.5% | 74.4% | 85.5% | 77.7% | 103%
COc1cc(/C=N/Nc2ccc(Br)cc2)cc(OC)c1OC | 73% | 63.9% | 69.7% | 35% | 97.2% | 31.6% | 10.2% | 60% | 31.1% | 44.1% | 68.8% | 58.4% | 54.8% | 68.4% | 51% | 85.2% | 57.3% | 63.3% | 80% | 57.2%
N#CSc1c[nH]c2cccc(/C=C/C(=O)/C=C(O)/C=C/c3cccc4[nH]cc(SC#N)c34)c12 | -58.8% (active) | -23.9% (active) | -71.2% (active) | -87.3% (active) | -44.8% (active) | -85.6% (active) | -70% (active) | -12.7% (active) | -22.1% (active) | -39% (active) | 0.385% (active) | -28.9% (active) | -34.2% (active) | -69.6% (active) | -20.1% (active) | -24% (active) | -37.4% (active) | -17.6% (active) | 22.8% | 39.9%
